The record followed here is publication PMC4336329 (PLoS ONE, 2015).

The whole screen tested about 310,000 compounds, of which about 14,000 (4.5%) showed an effect of 50% or more. The effect is printed as a negative number. The entries come from a sample that favours strong results as a whole.
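Note: peak tail current of the secondary pulse compared with the same well before compound.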

Chain of human ether-à-go-go-related gene (hERG) potassium channel (Q12809 whole entry, looked up): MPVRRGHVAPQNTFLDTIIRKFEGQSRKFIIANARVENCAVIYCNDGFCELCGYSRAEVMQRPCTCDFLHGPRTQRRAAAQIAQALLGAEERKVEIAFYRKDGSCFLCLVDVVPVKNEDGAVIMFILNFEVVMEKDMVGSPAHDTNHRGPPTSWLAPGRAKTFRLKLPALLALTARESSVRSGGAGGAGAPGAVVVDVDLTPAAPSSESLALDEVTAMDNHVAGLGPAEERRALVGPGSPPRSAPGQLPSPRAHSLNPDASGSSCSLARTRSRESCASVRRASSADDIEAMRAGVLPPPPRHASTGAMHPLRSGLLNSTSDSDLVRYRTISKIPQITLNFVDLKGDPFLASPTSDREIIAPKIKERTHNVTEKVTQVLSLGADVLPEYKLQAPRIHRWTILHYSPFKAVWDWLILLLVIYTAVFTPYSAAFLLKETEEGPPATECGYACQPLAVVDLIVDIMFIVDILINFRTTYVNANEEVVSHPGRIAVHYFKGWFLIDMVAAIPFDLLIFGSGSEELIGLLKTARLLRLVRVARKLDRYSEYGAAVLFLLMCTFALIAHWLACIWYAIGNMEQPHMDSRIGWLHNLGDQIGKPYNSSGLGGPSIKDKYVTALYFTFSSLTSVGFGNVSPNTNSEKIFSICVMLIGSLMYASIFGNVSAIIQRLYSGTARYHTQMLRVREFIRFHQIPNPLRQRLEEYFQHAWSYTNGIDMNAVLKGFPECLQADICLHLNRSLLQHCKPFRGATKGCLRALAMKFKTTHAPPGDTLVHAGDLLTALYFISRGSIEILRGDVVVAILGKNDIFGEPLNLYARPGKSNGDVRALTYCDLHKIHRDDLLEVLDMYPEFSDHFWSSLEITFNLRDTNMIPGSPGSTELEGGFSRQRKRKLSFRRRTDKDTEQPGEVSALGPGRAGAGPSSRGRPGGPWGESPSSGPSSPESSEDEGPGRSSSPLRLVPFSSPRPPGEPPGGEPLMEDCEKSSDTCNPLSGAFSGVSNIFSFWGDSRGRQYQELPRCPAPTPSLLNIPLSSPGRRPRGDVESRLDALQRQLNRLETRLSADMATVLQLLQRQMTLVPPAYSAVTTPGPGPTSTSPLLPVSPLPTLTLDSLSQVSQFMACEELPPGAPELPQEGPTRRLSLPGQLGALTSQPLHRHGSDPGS

In the assay the target is human ether-à-go-go-related gene (hERG) potassium channel (human, UniProt Q12809). Description: primary screen, population patch clamp on CHO cells stably expressing hERG; higher = less effect of the substance. As to the method:
Briefly, Chinese hamster ovary (CHO) cells stably expressing the hERG channel were dislodged from tissue culture flasks and dispensed into PPC plates. […] During the recording, background leak currents were estimated by a 100 ms step to -80 mV from an initial holding potential of -70 mV and subtracted from the subsequent current measurement. The campaign was conducted in two phases using slight differences in recording protocol. In the first phase, the initial voltage pulse used a 100 ms step to -30 mV from a holding potential of -70 mV, a 2 s conditioning step to +25 mV, and a 2 s test step to -30 mV. During the second phase of the screen, the potential during the conditioning step was raised to +45 mV. In both phases of the campaign, a secondary voltage pulse was applied using the same parameters as the second phase initial pulse. The initial and secondary pulses were applied in the absence of compound, and upon application of 1 μM and 10 μM test concentrations. […]
`COc1ccc([N+](=O)[O-])cc1NC(=O)C(C)OC(=O)c1ccccn1` (stereo not shown): the “hERG current change (%, negative = inhibition) at 10uM” value is reported as -7.61%.
The value for `CN1CCC(=O)N([C@H](CSc2ccccc2)c2ccccc2)CC1` was -64.9%.
For `CCN1CCN(CCC(=O)Nc2ccc(C)cc2)CC1.Cl`, the “hERG current change (%, negative = inhibition) at 10uM” value is given as -8.34%.
`COc1cccc(NC(=S)N2CCN(c3ccc([N+](=O)[O-])cc3)CC2)c1`: the “hERG current change (%, negative = inhibition) at 10uM” value stood at -27.5%.
The value for `O=C(c1cccc([N+](=O)[O-])c1)c1ccc2c(c1)OCCOCCOCCOCCO2` was -69.8%.
The value for `CC(C)CC(NC(N)=O)C(=O)Nc1ccc(Oc2ccccc2)cc1` (stereo not shown) was 10.1%.
For `Cc1ccccc1C(=O)Nc1ccccc1N1CCN(C(=O)c2ccccc2)CC1`, the “hERG current change (%, negative = inhibition) at 10uM” value is recorded as -74%.
`O=C(NCc1ccncc1)C1CCN(S(=O)(=O)Cc2ccccc2)CC1`: the “hERG current change (%, negative = inhibition) at 10uM” value is on record as -10.4%.
To `Cl.OCCNCc1cccc(OCc2ccc(Cl)cc2)c1` belongs -12.9%; to `CCCCN1CC(=O)N2[C@H]3c4ccccc4OC[C@@H]3[C@H](c3ccccc3)[C@]2(C)C1=O`, -19.9%; to `CCCC(=O)NC(C)C(c1cccs1)N1CCN(c2ccccc2)CC1` (stereo not shown), -7.64%.
As for `Cc1ccccc1-c1ncc(CN2CCC(CO)(CCCc3ccccc3)CC2)cn1`, the “hERG current change (%, negative = inhibition) at 10uM” value is -10.9%.
`O=C(COc1cccc(-n2cnnn2)c1)N1CCOCC1`: the “hERG current change (%, negative = inhibition) at 10uM” value was 2.13%.
To `COc1cccc(NC(=O)CN(C)CC(=O)Nc2ccc(C)c([N+](=O)[O-])c2)c1` belongs -15.8%; to `O=C(NC1CCN(C(=O)Nc2cccc(Cl)c2)CC1)C1CCCCC1`, 13.1%.
As for `O=C(O)C(=O)O.OCC1CCCCN1CC(O)COC(c1ccc(F)cc1)c1ccc(F)cc1` (stereo not shown), the “hERG current change (%, negative = inhibition) at 10uM” value is listed as -71%.
On to `O=C(CSc1nnc2c(n1)[nH]c1ccc(F)cc12)Nc1ccccc1F`, for which the “hERG current change (%, negative = inhibition) at 10uM” value was 19.5%.
The value for `COCCCn1c(=O)c2sccc2n2c(CCCC(=O)NCc3ccccc3OC)nnc12` was -19.9%; that for `CC(C)(C)n1nnnc1C(c1ccc(Cl)cc1)N(Cc1cccnc1)Cc1ccco1` (stereo not shown) was -14.7%.
The value for `Cc1cc2cc(CNC(=O)Nc3ccc(Cl)c(Cl)c3)ccc2n1C` was 2.71%; that for `Cc1ccc(-c2cc[n+](Cc3ccccc3)cc2)cc1.[Cl-]` was -5.47%.
As to `Cc1cc(N2CCC(C(=O)NCC3CC3)CC2)nc(-c2ccccc2)n1`, the “hERG current change (%, negative = inhibition) at 10uM” value is -73.1%.
To `COc1ccc(S(=O)(=O)N2CCN(c3cc(-c4ccccc4)nc4ncnn34)CC2)cc1` belongs -53.3%; to `Cc1cccc(CN2CCCC(C(=O)c3ccc(C(F)(F)F)cc3)C2)n1` (stereo not shown), -68.2%; to `CN(CCNC(=O)C1CCC(=O)N(Cc2ccc(Cl)cc2)C1)CCc1ccccc1` (stereo not shown), -72.6%.
For the molecule `CC(=O)N(CC(=O)O)c1ccccc1`, the “hERG current change (%, negative = inhibition) at 10uM” value is on record as 10.5%.
The value for `Cc1c(CCC(=O)O)c(=O)oc2cc3occ(-c4ccccc4)c3cc12` was -27.8%; that for `Cc1cc(OCC(O)CN2CCN(c3ccccn3)CC2)cc(C)c1Cl.Cl` (stereo not shown) was -0.237%; that for `COC(=O)c1c(C)n(-c2ccc(C)cc2)c2ccc(O)cc12` was -3.54%.
Take `CNC(=O)/C(=C\C=C\c1ccccc1)NC(=O)c1ccc([N+](=O)[O-])cc1`: the “hERG current change (%, negative = inhibition) at 10uM” value is -77.6%.
In the case of `Cc1cc(OCC(=O)N2C[C@H]3C[C@@H](C2)c2cccc(=O)n2C3)c2c(C)c(C)c(=O)oc2c1`, the “hERG current change (%, negative = inhibition) at 10uM” value turned out to be 0.123%.
With `CC(=O)Nc1ccc(OS(=O)(=O)c2ccc(Cl)cc2)cc1`, the “hERG current change (%, negative = inhibition) at 10uM” value is given as -24.5%.
The value for `CCN(CC)CCCNC(=O)c1cc(-c2ccc3c(c2)OCO3)on1` was -18.8%; that for `CCCN1CCN(C(=O)CCc2nnc3ccc(N4CCN(c5cccc(OC)c5)CC4)nn23)CC1` was -54.9%.
The value for `COc1ccc(/C=C2/C(=O)OCc3cc(OC)c(OC)cc32)c(OC)c1` was -27.8%; that for `O=C(N1CCCCCC1)N1CCN(S(=O)(=O)c2ccccc2)CC1` was -11.9%.
The value for `O=C(CSc1nnc(CNC(=O)c2ccccc2)o1)c1ccc(Cl)cc1` was -30.3%.
Consider `Cc1nn(CC(=O)NC2(C#N)CCCCC2)c(C)c1[N+](=O)[O-]`, for which the “hERG current change (%, negative = inhibition) at 10uM” value is recorded as 3.09%.
To `C=CCn1c(CNC(=O)c2cccs2)nnc1SCC(=O)c1ccc(Br)cc1` belongs -19.3%.
The value for `O=c1[nH]c(=O)c2nc3c4ccccc4c4ccccc4c3nc2[nH]1` was 4.75%.
For the molecule `Cc1ccc2c(c1)C1CN(C)CCC1N2C(=O)Nc1cccc(C(F)(F)F)c1` (stereo not shown), the “hERG current change (%, negative = inhibition) at 10uM” value is recorded as -52.4%.
The value for `COc1ccc(C2CC(c3ccc(F)cc3)n3nc(NC(=O)c4ccco4)nc3N2)cc1` (stereo not shown) was -60.3%; that for `CCN(C(=O)COC(=O)C1=COCCO1)c1ccccc1` was -2.33%; that for `COc1ccc(S(=O)(=O)N2CCCC(C(=O)N3CCN(C)CC3)C2)cc1Cl` (stereo not shown) was -12.4%.
To `COc1cc(OC)cc(C(=O)OCC(=O)NCc2ccc3c(c2)OCO3)c1` belongs 12.9%.
For the molecule `OCCC1CN(Cc2ccc(-n3cccn3)cc2)CCN1Cc1ccccc1` (stereo not shown), the “hERG current change (%, negative = inhibition) at 10uM” value was -59.8%.
Take `O=[N+]([O-])c1cc2c(cc1[N+](=O)[O-])OCCOCCOCCOCCO2`: the “hERG current change (%, negative = inhibition) at 10uM” value is given as -59.3%.
To `O=C(c1ccc(CS(=O)Cc2ccc(Cl)cc2)o1)N1CCN(c2cccc(Cl)c2)CC1` (stereo not shown) belongs -52.7%.
To `CC(NC(=O)C1CCN(S(=O)(=O)c2cnc[nH]2)CC1)c1ccccc1` (stereo not shown) belongs 3.81%; to `CCc1cc[n+](C2=C([O-])c3ccccc3C(=O)/C2=N\S(=O)(=O)c2cccs2)cc1`, -11.6%.
Turning to `[O-]c1ccccc1-[n+]1c(-c2ccccc2)cc(-c2ccccc2)cc1-c1ccccc1`, the “hERG current change (%, negative = inhibition) at 10uM” value is reported as -71.1%.
Turning to `CCCCCCNC(=O)N[C@@H](C(=O)NCCC[C@H]1CN2C(=NC[C@@H]2Cc2ccccc2)N1CCc1cccc(OC)c1)C(C)C`, the “hERG current change (%, negative = inhibition) at 10uM” value was -18.7%.
The value for `COC(=O)c1oc2ccc(Br)cc2c1NC(=O)CCN1CCOCC1` was -17.7%.
On to `CCc1cc(Cn2nc(-c3ccccc3)cc2C(=O)NCC2CC2)on1`, for which the “hERG current change (%, negative = inhibition) at 10uM” value is on record as -51.8%.
To `C=CCN(CC=C)C(=O)C1CCN(S(=O)(=O)c2ccc(N3CCCC3=O)cc2)CC1` belongs 5.01%; to `Cc1cc(C)c2c(=O)[nH]n(C3CCCCCC3)c2n1`, 23.5%; to `CCCOc1cccc(C2C(C(=O)c3ccc(C)o3)=C(O)C(=O)N2CCN2CCOCC2)c1` (stereo not shown), 10.5%.
With `CCCN(c1ccc(C)cc1)c1nc(=O)c2cccnc2s1`, the “hERG current change (%, negative = inhibition) at 10uM” value was -28%.
On to `O=S(=O)(c1ccccc1)N1CCN(C(=S)Nc2ccc(F)cc2)CC1`, for which the “hERG current change (%, negative = inhibition) at 10uM” value is -3.33%.
To `O=C1CCCC2=C1C(c1ccncc1)c1c(nc(SCc3ccccc3)[nH]c1=O)N2` (stereo not shown) belongs 17.7%; to `O=C(Nc1ccccc1Oc1ccccc1)C1CC1`, 12.2%.
As to `CC(=O)Oc1cc2cccc(OC(C)=O)c(=O)c2c(OC(C)=O)c1OC(C)=O`, the “hERG current change (%, negative = inhibition) at 10uM” value came out at 1.34%.
In the case of `COc1cccc(OCc2cc(C(=O)NCCN3CCCCC3CO)no2)c1` (stereo not shown), the “hERG current change (%, negative = inhibition) at 10uM” value is 2.5%.
As for `Cc1ccc(-n2nnnc2SCC(=O)N2CCN(C(=O)c3ccco3)CC2)c(C)c1`, the “hERG current change (%, negative = inhibition) at 10uM” value is recorded as -76%.
As to `Cc1ccc(C)c(NC(=S)NNC(=O)c2csc(C)c2C)c1`, the “hERG current change (%, negative = inhibition) at 10uM” value is given as 1.72%.
Take `Cl.Clc1ccc(COc2cccc(CNCc3ccncc3)c2)cc1`: the “hERG current change (%, negative = inhibition) at 10uM” value is -59.8%.
To `CCCCCc1ccc(CC(=O)O)cc1` belongs 11.4%; to `CC#CC(=O)N1CCC(CO)(CCc2ccccc2)CC1`, 1.33%; to `CN1CCN(c2nc(N3CCN(CCO)CC3)nc3ccccc23)CC1.Cl`, 7.33%.
To `COCCNC(=O)COc1ccc(C)c(C)c1` belongs 3.36%; to `COc1cc(CN2CCN(C(=O)CC(C)C)CC2)cc(OC)c1O.O=C(O)C(=O)O`, -0.00662%.
The value for `Cc1ccc(OCC(=O)N/N=C2/SCC(=O)N2Cc2ccco2)cc1` was -28%; that for `CC(C)C[C@H](NC(=O)[C@H](Cc1ccccc1)n1c(=O)[nH]c2ccccc2c1=O)C(=O)N1CCC[C@H]1C(=O)O` was 6.16%.
As to `NS(=O)(=O)c1ccc(CCNC(=O)c2cc([N+](=O)[O-])ccc2N2CCOCC2)cc1`, the “hERG current change (%, negative = inhibition) at 10uM” value is listed as -15.2%.
With `Cc1ccc(C(=O)NCc2ccccc2F)cc1S(=O)(=O)N1CCCC1`, the “hERG current change (%, negative = inhibition) at 10uM” value is reported as 4.12%.
Take `CC(=O)NC1C(OCc2ccccc2)OC2COC(C)(C)OC2C1O` (stereo not shown): the “hERG current change (%, negative = inhibition) at 10uM” value was 18.3%.
As to `O=C(c1ccc2c(c1)OCO2)C1CCCN(Cc2ccc3nsnc3c2)C1` (stereo not shown), the “hERG current change (%, negative = inhibition) at 10uM” value is -71.4%.
The value for `CCCn1c(=O)c(C(=O)NCCc2ccc(OC)c(OC)c2)c(O)c2ccccc21` was 10.5%; that for `COc1cccc(-c2nc(CS(=O)(=O)CC(=O)NCCCN3CCN(C)CC3)c(C)o2)c1` was 3.5%; that for `Cc1cccn2c(=O)c(/C=C(\C#N)S(=O)(=O)c3ccccc3)c(N3CCC(C(N)=O)CC3)nc12` was -75.4%.
On to `OCC[C@H]1C[C@H](O)[C@@H](O)[C@]2(OCc3ccccc32)O1`, for which the “hERG current change (%, negative = inhibition) at 10uM” value is 11.9%.
To `COc1cccc(Nc2ncnc3sc(C)cc23)c1.Cl` belongs -8.64%.
In the case of `CCOC(=O)Cc1csc(SCC(=O)c2c(N)n(CC(C)C)c(=O)n(C)c2=O)n1`, the “hERG current change (%, negative = inhibition) at 10uM” value was -2.23%.
Turning to `COc1ccc(CN2C(=O)CN(C3CCCCCC3)C(=O)C2c2ccc(F)cc2)cc1` (stereo not shown), the “hERG current change (%, negative = inhibition) at 10uM” value is given as 3.27%.
As for `O=C(O)c1cc(S(=O)(=O)N2CCCCCC2)ccc1Cl`, the “hERG current change (%, negative = inhibition) at 10uM” value is recorded as 20%.
The value for `O=C(c1ccc(-c2ccccc2Cl)o1)N1CCN(c2ccccc2O)CC1` was 8.64%.
To `CC(=O)c1cccc(NC(=O)/C(=C/c2ccco2)NC(=O)c2ccco2)c1` belongs -18.6%; to `Cc1ccc(OCCCC(=O)NCc2ccco2)c(C)c1`, 0.0372%.
To `Cc1cc(=O)oc2c(CN3CCCC3)c(O)c(Cl)cc12` belongs 5.35%; to `C=CCn1c(CSCc2ccccc2)nnc1SCC(=O)N1CCN(c2ccccc2)CC1`, -23.6%.
Take `COC(=O)c1ccc(C2c3[nH]c4ccccc4c3C[C@H]3C(=O)N(C4CCN(Cc5ccccc5)CC4)CC(=O)N23)cc1` (stereo partly shown): the “hERG current change (%, negative = inhibition) at 10uM” value was -10%.
